# In PubChem BioAssay (NCI):
# This is part of a sample that, as a whole, favours compounds with a hit. Of some 83,000 tested, about 20% had one in any assay.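 For each line, cells grew in 96-well plates with the test compound present at a single concentration for 48 hours.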 Values without a mark were called inactive. Calls of active or inactive are those of the source. Rule for the calls: active = growth percent below 10; inactive = the rest.
# Test system: NCI-H322M lung
# Test: NCI-60 one-dose screen, 48 h (100 = growth as untreated, 0 = no growth, -100 = all killed)
# Details: 10 µM unless noted
row,Compound,growth
1,COc1ccc2nc(-c3ccc(Cl)cc3)cc(-c3nnc(SCC(=O)Nc4ccc(/C(C)=N\O)cc4)o3)c2c1,57.4%
2,C/C(=C\c1cnc(C)s1)[C@@H]1C[C@@H]2O[C@@H]2CCC[C@H](C)[C@H](O)[C@@H](C)C(=O)C(C)(C)[C@@H](O)CC(=O)O1,25.7%
3,O=C(/C(=C\c1c(-c2ccccc2)[nH]c2ccccc12)S(=O)(=O)c1ccccc1)c1ccccc1,67.6%
4,O=c1[nH]c(-c2cccc(F)c2)cc2cc(F)ccc12,59.1%
5,O=C1CS/C(=N/c2nnc(-c3ccc(O)cc3)s2)N1,110%
6,C[C@H](Oc1cc(-c2cnn(C3CCNCC3)c2)cnc1N)c1c(Cl)ccc(F)c1Cl,75.2%
7,COCCOCCOCc1n(Cc2ccc3ccccc3n2)c2ccccc2[n+]1Cc1ccc2ccccc2n1,47.4%
8,CCOC(=O)c1cnn(-c2nc(-c3ccc(F)cc3)c(C#N)c(N3CCOCC3)n2)c1N,105%
9,CC(=O)c1c(OCC#N)ccc2c(C)cc(=O)oc12,113%
10,CN(CCC#N)C(=O)Nc1ccccc1,107%
11,C#Cc1ccccc1NC(=O)c1sc2nc3c(cc2c1N)CCCCC3,101%
12,COCCOC(=O)COc1ccc(OC)cc1,94.9%
13,C#C[C@@]1(O)[C@@H](CO)O[C@@H](n2cnc3c(-c4ccccc4)ncnc32)[C@@H]1O,104%
14,COc1cc(NCC(=O)Nc2cc(Nc3ccc(C)cc3)ncn2)c(Cl)c(OC)c1Cl,84.8%
15,COc1ccc2oc(=O)cc(-c3c(C#N)c(N)n4nc(N)c(C#N)c4c3C#N)c2c1,96.8%
16,O=C1NC(SCc2ccc(F)cc2)=N/C1=C/c1cccc(OCc2ccc(Cl)cc2)c1,50.3%
17,COc1ccc(Nc2nc(SCC(C)C)nc(-c3ccc(F)cc3)c2C#N)cc1,97%
18,COC(=O)/C=C1\SC(=Nc2ccc(F)cc2)N(CCc2c[nH]c3ccccc23)C1=O,101%
19,Nc1c(C(=O)Nc2ccccc2)sc2nc3c(cc12)CN(C(=O)OCc1ccccc1)CC3,70%

row,Compound,growth
1,COc1ccc(C2=NN(c3ccc(S(N)(=O)=O)cc3)C(c3ccc(Cl)cc3)C2)c(O)c1 (configuration not stated),71.6%
2,COc1ccc(C(C)c2cc(OC)c(OC)c(OC)c2)cc1 (configuration not stated),44.6%
3,COc1ccc(-n2nc(C(=O)NCC(=O)O)nc2-c2ccccc2)cc1,98.1%
4,CCOC(=O)C1=C(C)n2nc(CC#N)c(C#N)c2NC1c1ccc(Cl)cc1 (configuration not stated),91.7%
5,Nc1c(C(=O)Nc2ccccn2)sc2nc3c(cc12)CCCC3,78.7%
6,CCN1CCC[C@H]1c1cc(O)c2c(c1OC)C[C@H]1C[C@H]3[C@H](N)C(=O)C(C(N)=O)=C(O)[C@@]3(O)C(=O)C1=C2O,-2.43% (active)
7,Cc1cc(O)cc(O)c1N=NC1=NCCS1,97.8%
8,COC(=O)c1cncc(C(=O)Nc2ccc(-n3cnc4ccccc43)cc2)c1,95.6%
9,CNc1cccc2c1C(=O)c1cccc(N)c1C2=O,75.3%
10,O=S(=O)(Nc1nccs1)c1ccc(Nc2nc(-c3ccncc3)cs2)cc1,126%
11,CN1C(=O)c2cc(Cl)nc3c(NC(=O)c4cccc(Cl)c4)c(Cl)c(NC(=O)c4cccc(Cl)c4)c1c23,28.3%
12,O=C(O)COc1ccc2c(=O)c3sc4c(=O)c5ccccc5c(=O)c4c3c(=O)c2c1,-96.5% (active)
13,O=C(Nc1nc(-c2ccccc2)cs1)c1cc(-c2ccc(Br)cc2)nc2ccccc12,81.5%
14,Cc1cc(Nc2nc(SCc3ccc(C(=O)Nc4ccc(F)cc4N)cc3)nn3cccc23)n[nH]1,52.8%
15,O=C1NCc2ccc3c(-c4cccc(Cl)c4)c[nH]c3c21,47.6%
16,O=C(CN1N=C(c2ccc(F)cc2)CCC1=O)Nc1nccs1,100%
17,O=C1Nc2ccc(Cl)cc2/C1=N/c1nc(-c2ccc(F)cc2)cs1,65.7%
18,OCCNc1nc(NCCO)nc(Nc2ccc(C3=NN(c4cc(Cl)cc(Cl)c4)C(c4ccc(Cl)cc4)C3)cc2)n1 (configuration not stated),14.6%
